# Experimental data published in the supplement of paper PMC8728848.
# The entries come from a sample that favours the strongest signals as a whole.
# How the values were obtained:
# Experiment in all cases: glycan array binding signal (z-score within array); higher = stronger binding
# Settings in all cases: glycan notation: IUPAC condensed, linker removed
# [1] = molecular target: Fuc(a1-2)Gal(b1-3)GlcNAc(b1-2)Man(a1-3)[Fuc(a1-2)Gal(b1-3)GlcNAc(b1-2)Man(a1-6)]Man(b1-4)GlcNAc(b1-4)[Fuc(a1-6)]GlcNAc
# In short: (§1)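 The Consortium for Functional Glycomics database supplied 3228 glycan arrays, of which those lacking an available protein sequence were dropped. The binding signal, a within-array Z-score, was averaged across arrays of the same protein sequence and across linkers. Negative scores can be read as non-binding.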
# [2] = molecular target: Fuc(a1-2)Gal(b1-3)GlcNAc(b1-3)GalNAc
# In short: as §1
# [3] = molecular target: Fuc(a1-2)Gal(b1-4)[Fuc(a1-3)]GlcNAc(b1-2)Man(a1-3)[Fuc(a1-2)Gal(b1-4)[Fuc(a1-3)]GlcNAc(b1-2)Man(a1-6)]Man(b1-4)GlcNAc(b1-4)[Fuc(a1-6)]GlcNAc
# In short: as §1
# [4] = molecular target: Fuc(a1-2)Gal3S(b1-4)GlcNAc
# In short: as §1
# [5] = molecular target: Fuc(a1-2)[Gal(a1-3)]Gal(b1-4)GlcNAc(b1-3)[Fuc(a1-2)[Gal(a1-3)]Gal(b1-4)GlcNAc(b1-6)]GalNAc
# In short: as §1
# [6] = molecular target: Fuc(a1-2)[GalNAc(a1-3)]Gal(b1-3)GlcNAc
# In short: as §1
# [7] = molecular target: Fuc(a1-2)[GalNAc(a1-3)]Gal(b1-4)GlcNAc(b1-2)Man(a1-3)[Fuc(a1-2)[GalNAc(a1-3)]Gal(b1-4)GlcNAc(b1-2)Man(a1-6)]Man(b1-4)GlcNAc(b1-4)[Fuc(a1-6)]GlcNAc
# In short: as §1
# [8] = molecular target: Fuc(a1-4)GlcNAc
# In short: as §1
# [9] = molecular target: Gal(a1-3)Gal(b1-3)GlcNAc(b1-3)GalNAc
# In short: as §1
# [10] = molecular target: Gal(a1-3)Gal(b1-3)[Fuc(a1-4)]GlcNAc(b1-2)Man(a1-3)[Gal(a1-3)Gal(b1-3)[Fuc(a1-4)]GlcNAc(b1-2)Man(a1-6)]Man(b1-4)GlcNAc(b1-4)GlcNAc
# In short: as §1
# [11] = molecular target: Gal(a1-3)Gal(b1-4)GlcNAc(b1-2)Man(a1-3)[Gal(a1-3)Gal(b1-4)GlcNAc(b1-2)Man(a1-6)]Man(b1-4)GlcNAc(b1-4)GlcNAc
# In short: as §1
# [12] = molecular target: Gal(a1-4)Gal(b1-4)GlcNAc(b1-2)Man(a1-3)[Gal(a1-4)Gal(b1-4)GlcNAc(b1-2)Man(a1-6)]Man(b1-4)GlcNAc(b1-4)GlcNAc
# In short: as §1
# [13] = molecular target: Gal(b1-3)GlcNAc6S
# In short: as §1
# [14] = molecular target: Gal(b1-3)[Fuc(a1-4)]GlcNAc
# In short: as §1
# [15] = molecular target: Gal(b1-4)GalNAc(a1-3)[Fuc(a1-2)]Gal(b1-4)GlcNAc
# In short: as §1
# [16] = molecular target: Gal(b1-4)GlcNAc(b1-2)Man
# In short: as §1
# [17] = molecular target: Gal(b1-4)GlcNAc(b1-3)Gal(b1-4)GlcNAc(b1-2)Man(a1-3)[Gal(b1-4)GlcNAc(b1-3)Gal(b1-4)GlcNAc(b1-2)Man(a1-6)]Man(b1-4)GlcNAc(b1-4)GlcNAc
# In short: as §1
# [18] = molecular target: Gal(b1-4)GlcNAc(b1-3)Gal(b1-4)GlcNAc(b1-3)Gal(b1-4)GlcNAc(b1-2)Man(a1-3)[Gal(b1-4)GlcNAc(b1-3)Gal(b1-4)GlcNAc(b1-3)Gal(b1-4)GlcNAc(b1-2)Man(a1-6)]Man(b1-4)GlcNAc(b1-4)GlcNAc
# In short: as §1
# [19] = molecular target: Gal(b1-4)GlcNAc(b1-3)Gal(b1-4)GlcNAc(b1-3)Gal(b1-4)GlcNAc(b1-3)Gal(b1-4)GlcNAc(b1-2)Man(a1-3)[Gal(b1-4)GlcNAc(b1-3)Gal(b1-4)GlcNAc(b1-3)Gal(b1-4)GlcNAc(b1-3)Gal(b1-4)GlcNAc(b1-2)Man(a1-6)]Man(b1-4)GlcNAc(b1-4)GlcNAc
# In short: as §1
# [20] = molecular target: Gal(b1-4)GlcNAc(b1-3)Gal(b1-4)GlcNAc(b1-3)Gal(b1-4)GlcNAc(b1-3)Gal(b1-4)GlcNAc(b1-2)Man(a1-3)[Gal(b1-4)GlcNAc(b1-3)Gal(b1-4)GlcNAc(b1-3)Gal(b1-4)GlcNAc(b1-3)Gal(b1-4)GlcNAc(b1-2)Man(a1-6)]Man(b1-4)GlcNAc(b1-4)[Fuc(a1-6)]GlcNAc
# In short: as §1
# [21] = molecular target: Gal(b1-4)GlcNAc(b1-3)Gal(b1-4)GlcNAc(b1-3)Gal(b1-4)GlcNAc(b1-3)Gal(b1-4)GlcNAc(b1-3)Gal(b1-4)GlcNAc(b1-2)Man(a1-3)[Gal(b1-4)GlcNAc(b1-3)Gal(b1-4)GlcNAc(b1-3)Gal(b1-4)GlcNAc(b1-3)Gal(b1-4)GlcNAc(b1-3)Gal(b1-4)GlcNAc(b1-2)Man(a1-6)]Man(b1-4)GlcNAc(b1-4)[Fuc(a1-6)]GlcNAc
# In short: as §1
# [22] = molecular target: Gal(b1-4)GlcNAc(b1-3)Gal(b1-4)GlcNAc(b1-3)[Gal(b1-4)GlcNAc(b1-3)Gal(b1-4)GlcNAc(b1-6)]GalNAc
# In short: as §1
# [23] = molecular target: Gal6S(b1-3)GlcNAc6S
# In short: as §1
# [24] = molecular target: Gal6S(b1-4)GlcNAc
# In short: as §1
# [25] = molecular target: GalNAc(a1-3)GalNAc(b1-3)Gal(a1-4)Gal(b1-4)Glc
# In short: as §1
# [26] = molecular target: GalNAc(b1-3)Gal(a1-4)Gal(b1-4)GlcNAc
# In short: as §1
binder,measurement,setting,value
TIM1 (protein) ADGIQSVKVGGEAGPSVTLPCHYSGAVTSMCWNRGSCSLFTCQNGIVWTNGTHVTYRKDTRYKLLGDLSRRDVSLTIENTAVSDSGVYCCRVEHRGWFNDMKITVSLEIVPPHHHHHH,glycan array binding signal (z-score),[1],-0.132
same,glycan array binding signal (z-score),[2],-0.153
same,glycan array binding signal (z-score),[3],0.121
same,glycan array binding signal (z-score),[4],-0.264
same,glycan array binding signal (z-score),[5],1.94
same,glycan array binding signal (z-score),[6],-0.189
same,glycan array binding signal (z-score),[7],-0.187
same,glycan array binding signal (z-score),[8],8.15
same,glycan array binding signal (z-score),[9],-0.169
same,glycan array binding signal (z-score),[10],0.01
same,glycan array binding signal (z-score),[11],0.343
same,glycan array binding signal (z-score),[12],-0.176
same,glycan array binding signal (z-score),[13],-0.212
same,glycan array binding signal (z-score),[14],-0.25
same,glycan array binding signal (z-score),[15],-0.212
same,glycan array binding signal (z-score),[16],0.009
same,glycan array binding signal (z-score),[17],7.65
same,glycan array binding signal (z-score),[18],3.39
same,glycan array binding signal (z-score),[19],0.208
same,glycan array binding signal (z-score),[20],0.223
same,glycan array binding signal (z-score),[21],-0.05
same,glycan array binding signal (z-score),[22],2.45
same,glycan array binding signal (z-score),[23],-0.043
same,glycan array binding signal (z-score),[24],-0.175
same,glycan array binding signal (z-score),[25],-0.178
same,glycan array binding signal (z-score),[26],0.287
